Measured values reported in PubChem BioAssay.
“And” between values parts separate entries of the source, which are not always exact repeats. Equal entries are not always repeated. The source made the active and inactive calls.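 The calls were made as follows, unless noted: active = compounds whose cell count with miR-34 switched on is under 0.7 times the count with it off; inactive = the rest.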

Key:
[1] = liver-stage malaria parasite growth inhibition, primary screen, cell-based, HepG2, luciferase luminescence, HepG2 viability (AID 624349; in the data active = parasite load remaining mostly below about 12%, no sharp cut-off; inactive = mostly above about 10%;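 also: 100% = mean of DMSO negative control wells on the same plate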); conditions: P. berghei liver stage in HepG2, luciferase luminescence, concentration not given here; parasite load remaining: stronger effect = lower value; viability: measured here: HepG2 viability without parasites
[2] = stimulators of nuclear beta-catenin in C2C12, primary screen, imaging, WNT3A-conditioned medium, mouse C2C12, NPC library (AID 1117326; in the data active = nuclear beta-catenin stimulation mostly above about 4.2%, no sharp cut-off; inactive = mostly below about 10%); conditions: stronger effect = higher value
[3] = stimulators of insulin release from INS-1E, primary screen, cell-based, 5 mM glucose, NPC library (AID 1117329;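 active = compound raises insulin release from rat beta cells at 5 mM glucose, no numeric limit stated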); conditions: rat INS-1E insulin secretion, at 10 µM, stronger effect = higher value
[4] = growth inhibition of GSK3B-pretreated HCT116 cells – cell-based, CellTiter-Glo, 0.2 to 20 µM (AID 1117336;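 active = compounds lowering colon cancer cell viability after pretreatment blocking the GSK3B kinase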); conditions: HCT116 viability after GSK3B inhibitor, at 20 µM, stronger effect = higher value
[5] = inhibition of endothelial tube formation, primary screen, imaging, VEGF stimulated, CD31 staining, tube area, NPC library (AID 1117340;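 active = compound that reduces growth-factor-driven endothelial tube area in a mixed cell culture, no cutoff stated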); conditions: VEGF-stimulated ADSC/ECFC co-culture, at 10 µM, stronger effect = higher value
[6] = glucagon-like peptide 1 release enhancers, primary assay, NCI-H716 cell line, NPC library (AID 1117341;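 active = compound raises GLP1 secretion from the human gut endocrine cells, with no numeric limit stated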); conditions: NCI-H716 cells, at 10 µM, stronger effect = higher value
[7] = HCT116 colon cancer cell growth inhibition, primary screen, CellTiter-Glo luminescence, NPC library (AID 1117342;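 active = compounds that lower survival of HCT116 colon cancer cells in the luminescence readout, no numeric limit stated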); conditions: at 20 µM (top of the series)
[8] = CellTiter-Glo luminescent readout of SW480 viability loss, NPC library primary (AID 1117343;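 active = compounds that lower viability of the colon cancer cells in the luminescence readout, with no numeric limit stated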); conditions: CellTiter-Glo luminescence; at 20 µM (top of the series)
[9] = decreased DLD-1 cellular survival, CellTiter-Glo luminescent readout, NPC compound collection, primary HTS (AID 1117346;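 active = compounds that lower survival of DLD-1 colon cancer cells in the luminescence readout, no cutoff given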); conditions: DLD-1 viability, CellTiter-Glo luminescence; at 20 µM (top of the series)
[10] = biological target: 6-phosphogluconate dehydrogenase, decarboxylating (Homo sapiens) (UniProt P52209); assay: 6PGD enzyme inhibitors, primary screen, biochemical, human, recombinant enzyme, NADPH absorbance (AID 1159550;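 active = at least 20% inhibition of 6-phosphogluconate dehydrogenase activity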); conditions: recombinant 6PGD, NADPH absorbance 341 nm; at 10 µM; stronger effect = higher value
[11] = differential killing of epithelial or mesenchymal cells, primary screen, imaging, PC-3E GFP, TEM4-18 mCherry, co-culture (AID 1345086;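 active = compounds killing one labelled cell type while sparing the other, by normalised counts and ratio limits, not self-fluorescent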;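 as to all read-outs here: cells exposed to compound for 72 h before imaging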;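 as to red/green cell ratio (normalised): normalised mesenchymal count divided by normalised epithelial count so high means epithelial killing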); conditions: imaging cell counts, at 1 µM; for red/green cell ratio (normalised): actives lie on both sides
[12] = system: Aerobactin synthetase IucA (Klebsiella pneumoniae hvKP1); assay: Biochemical IucA enzyme inhibition primary screen of the Spectrum library (AID 1346200; call rule not given here;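 also: 100% = wells without compound and 0% = wells lacking enzyme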); conditions: malachite green pyrophosphate, A620, at 8 µM, stronger effect = lower value
[13] = sensitizers of A549 cells to miR-34 induction, primary screen, imaging, A549 dox-inducible miR-34, nuclei and caspase counts (AID 1347080); conditions: A549 miR-34 inducible, Hoechst nuclei count, 48 h
[14] = survival rescue of mitochondrial mutant cells in low glucose, primary screen, MELAS cybrids, Rieske KO mouse fibroblasts, CellTiter-Glo (AID 1508586;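 active = mean z-score across replicates of 1.96 or higher in either the MELAS or the Rieske mutant cell line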;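 also: z relative to plate mean and SD of compound and empty wells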)
[15] = biological target: NAD(+) hydrolase SARM1 (Homo sapiens) (UniProt Q6SZW1); assay: SARM1 TIR NADase inhibitors, cell lysate, NAD-Glo luminescence (AID 1508614;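 active = compound whose remaining NAD level is above about 45 nM, limit read from the data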;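 also: higher remaining NAD means stronger inhibition of SARM1 NADase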); conditions: SAM-TIR HEK293T lysate NADase, at 1 µM, stronger effect = higher value
[16] = biological target: Mitogen-activated protein kinase 7 (Homo sapiens) (UniProt Q13164); assay: ERK5 transactivation activators in reporter cells, primary screen, cell-based, HTS (AID 1508626;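 active = luciferase signal above three times the same-plate solvent-only control wells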;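 also: luciferase driven by Gal4-ERK5 fusion binding five Gal4 sites before minimal TATA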); conditions: HeLa Gal4-ERK5 transactivation, 18 h, at 5 µM, stronger effect = higher value
[17] = viability rescue of complex I mutant cybrids, primary screen, cell-based, galactose medium, ATP luminescence (AID 1645843;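 active = z-score of at least 1.8 in each of two replicates, scored against plate mean and spread of sample wells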;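 also: positive z means more ATP and so rescue of galactose-driven cybrid death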); conditions: complex I mutant cybrid cells, 72 h, stronger effect = higher value
[18] = measured here: epithelial PC-3E GFP cell survival
[19] = measured here: mesenchymal TEM4-18 mCherry cell survival
[20] = measured here: relative caspase fold change +Dox/-Dox
[21] = measured here: total cells with miR-34 induction, stronger effect = lower value
[22] = measured here: total cells without miR-34 induction
[23] = MELAS cybrid survival, CellTiter-Glo 48 h, stronger effect = higher value
[24] = Rieske KO mouse fibroblast survival, CellTiter-Glo 72 h

Sequence of NAD(+) hydrolase SARM1 (Homo sapiens) (Q6SZW1 whole entry, looked up, the tested form may be a part): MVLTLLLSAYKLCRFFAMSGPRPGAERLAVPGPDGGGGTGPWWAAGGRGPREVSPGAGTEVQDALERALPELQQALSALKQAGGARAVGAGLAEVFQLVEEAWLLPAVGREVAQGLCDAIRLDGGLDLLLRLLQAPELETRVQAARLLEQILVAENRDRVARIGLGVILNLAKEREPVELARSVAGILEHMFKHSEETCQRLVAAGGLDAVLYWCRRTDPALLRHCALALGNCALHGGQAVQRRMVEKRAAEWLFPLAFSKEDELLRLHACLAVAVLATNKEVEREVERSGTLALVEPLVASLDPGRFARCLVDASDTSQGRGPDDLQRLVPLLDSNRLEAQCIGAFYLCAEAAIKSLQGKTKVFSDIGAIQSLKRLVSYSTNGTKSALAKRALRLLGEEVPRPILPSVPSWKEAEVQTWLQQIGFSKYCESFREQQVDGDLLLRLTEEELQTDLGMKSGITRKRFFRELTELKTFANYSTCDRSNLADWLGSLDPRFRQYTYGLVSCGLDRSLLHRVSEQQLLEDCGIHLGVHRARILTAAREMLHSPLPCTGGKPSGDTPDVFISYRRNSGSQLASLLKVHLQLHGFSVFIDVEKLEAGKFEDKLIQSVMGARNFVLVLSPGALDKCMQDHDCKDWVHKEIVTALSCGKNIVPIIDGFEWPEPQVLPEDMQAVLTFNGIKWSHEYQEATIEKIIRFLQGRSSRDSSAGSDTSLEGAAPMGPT
Sequence of 6-phosphogluconate dehydrogenase, decarboxylating (Homo sapiens) (P52209 whole entry, looked up): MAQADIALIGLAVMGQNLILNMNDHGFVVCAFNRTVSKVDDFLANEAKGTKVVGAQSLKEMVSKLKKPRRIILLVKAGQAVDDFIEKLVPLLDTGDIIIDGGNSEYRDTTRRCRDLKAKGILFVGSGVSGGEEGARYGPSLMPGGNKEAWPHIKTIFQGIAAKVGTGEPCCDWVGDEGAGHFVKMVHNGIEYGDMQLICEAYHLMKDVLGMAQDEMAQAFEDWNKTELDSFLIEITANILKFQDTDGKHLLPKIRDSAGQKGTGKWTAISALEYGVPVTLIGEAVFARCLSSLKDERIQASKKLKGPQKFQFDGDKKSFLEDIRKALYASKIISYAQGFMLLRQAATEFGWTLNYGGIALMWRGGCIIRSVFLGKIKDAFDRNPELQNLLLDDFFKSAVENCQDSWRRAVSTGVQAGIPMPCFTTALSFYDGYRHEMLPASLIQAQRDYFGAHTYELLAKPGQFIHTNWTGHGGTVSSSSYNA
Sequence of Mitogen-activated protein kinase 7 (Homo sapiens) (Q13164 whole entry, looked up, the tested form may be a part): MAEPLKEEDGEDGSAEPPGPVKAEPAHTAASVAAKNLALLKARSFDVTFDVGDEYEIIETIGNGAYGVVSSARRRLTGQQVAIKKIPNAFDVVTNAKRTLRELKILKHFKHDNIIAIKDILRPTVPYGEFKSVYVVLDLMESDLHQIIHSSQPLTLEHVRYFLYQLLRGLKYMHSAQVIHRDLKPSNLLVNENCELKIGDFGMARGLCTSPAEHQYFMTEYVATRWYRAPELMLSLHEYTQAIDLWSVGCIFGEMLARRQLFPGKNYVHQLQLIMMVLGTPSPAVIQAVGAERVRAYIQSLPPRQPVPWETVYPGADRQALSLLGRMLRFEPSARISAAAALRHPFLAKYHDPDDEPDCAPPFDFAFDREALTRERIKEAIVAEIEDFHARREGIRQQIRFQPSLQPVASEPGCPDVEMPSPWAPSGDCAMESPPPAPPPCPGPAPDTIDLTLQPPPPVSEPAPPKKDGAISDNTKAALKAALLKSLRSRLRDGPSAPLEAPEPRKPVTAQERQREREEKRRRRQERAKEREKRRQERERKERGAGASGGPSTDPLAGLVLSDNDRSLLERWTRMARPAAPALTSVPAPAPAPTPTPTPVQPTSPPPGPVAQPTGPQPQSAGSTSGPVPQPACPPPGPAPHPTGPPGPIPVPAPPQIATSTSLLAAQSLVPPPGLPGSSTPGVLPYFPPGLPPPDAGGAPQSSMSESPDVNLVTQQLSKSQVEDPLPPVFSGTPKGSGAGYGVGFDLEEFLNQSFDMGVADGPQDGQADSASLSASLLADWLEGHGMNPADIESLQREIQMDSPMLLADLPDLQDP

SMILES: Cc1cc(O)ccc1Cl
- parasite load remaining [1]: 125% (inactive) and 54.1% (inactive)
- viability [1]: 73.3% and 86.2%
- nuclear beta-catenin stimulation ([2]; at 10 µM): 0.9% (inactive)
- nuclear beta-catenin stimulation ([2]; stimulation, at 2 µM): 1.9%
- insulin secretion stimulation [3]: 0.3% (inactive)
- viability decrease [4]: -17% (inactive)
- tube area decrease [5]: 1.5% (inactive)
- GLP1 secretion stimulation [6]: 0.3% (inactive)
- inhibition of viability [7]: 3.83% (inactive)
- viability decrease (inhibition) [8]: 26.8% (inactive)
- viability decrease (inhibition) [9]: -3.4% (inactive)
- inhibition [10]: 3.62% (inactive)
- red/green cell ratio (normalised) [11]: 1.21 (inactive)
- normalised cell number [11, 18]: 1.13
- normalised cell number [11, 19]: 1.36
- activity remaining [12]: 115% (inactive)
- fold change ([13]; stronger effect = lower value): 0.943 (inactive) and 0.921 (inactive)
- fold change [13, 20]: 0.551 and 0.785
- cell count [13, 21]: 8310 and 10900
- cell count [13, 22]: 8820 and 11800
- z-score [14, 23]: -0.196 (inactive)
- z-score [14, 24]: -0.163
- remaining NAD [15]: 10 nM (inactive)
- luciferase signal [16]: 32 AU (inactive)

SMILES: C[C@@H]1CC[C@H]2[C@@H](C)C(=O)O[C@@H]3O[C@@]4(C)CC[C@@H]1[C@]32OO4
- parasite load remaining [1]: 25.6% (inactive) and 10.2% (inactive)
- viability [1]: 117% and 66.5%
- nuclear beta-catenin stimulation ([2]; at 10 µM): 4.6% (inactive)
- nuclear beta-catenin stimulation ([2]; stimulation, at 2 µM): 12.4%
- insulin secretion stimulation [3]: 1.2% (inactive)
- viability decrease [4]: -77.7% (inactive)
- tube area decrease [5]: 2.4% (inactive)
- GLP1 secretion stimulation [6]: 2.4% (inactive)
- inhibition of viability [7]: -20.1% (inactive)
- viability decrease (inhibition) [8]: 9.1% (inactive)
- viability decrease (inhibition) [9]: 1.3% (inactive)
- inhibition [10]: 13.7% (inactive)
- fold change ([13]; stronger effect = lower value): 0.79 (inactive) and 0.823 (inactive) and 0.882 (inactive)
- fold change [13, 20]: 1.42 and 2.37 and 1.1
- cell count [13, 21]: 7550 and 7220 and 8310
- cell count [13, 22]: 9550 and 8770 and 9420
- z-score [14, 23]: -0.639 (inactive) and -0.018 (inactive)
- z-score [14, 24]: -1.11 and 0.162
- remaining NAD [15]: 10 nM (inactive)
- luciferase signal [16]: 84 AU (inactive)
- z-score [17]: -0.515 (inactive) and -1.27 (inactive)

SMILES: CC(C)=CC1C(C(=O)OCc2cccc(Oc3ccccc3)c2)C1(C)C (stereo unspecified)
- parasite load remaining [1]: 123% (inactive)
- viability [1]: 88.5%
- nuclear beta-catenin stimulation ([2]; at 10 µM): 1.3% (inactive)
- nuclear beta-catenin stimulation ([2]; stimulation, at 2 µM): 2.5%
- insulin secretion stimulation [3]: 2.9% (inactive)
- viability decrease [4]: -21.3% (inactive)
- tube area decrease [5]: -14.2% (inactive)
- GLP1 secretion stimulation [6]: 1.7% (inactive)
- inhibition of viability [7]: 15.9% (inactive)
- viability decrease (inhibition) [8]: 16.2% (inactive)
- viability decrease (inhibition) [9]: 31.4% (inactive)
- inhibition [10]: -5.61% (inactive)
- red/green cell ratio (normalised) [11]: 0.95 (inactive)
- normalised cell number [11, 18]: 1.25
- normalised cell number [11, 19]: 1.19
- activity remaining [12]: 99.1% (inactive)
- remaining NAD [15]: 10 nM (inactive)

SMILES: CCOP(=S)(OCC)Oc1cc(C)nc(C(C)C)n1
- nuclear beta-catenin stimulation ([2]; at 10 µM): -0.5% (inactive)
- nuclear beta-catenin stimulation ([2]; stimulation, at 2 µM): 0.1%
- insulin secretion stimulation [3]: 0.4% (inactive)
- viability decrease [4]: -71.8% (inactive)
- tube area decrease [5]: 0.2% (inactive)
- GLP1 secretion stimulation [6]: -1.4% (inactive)
- inhibition of viability [7]: 11.6% (inactive)
- viability decrease (inhibition) [8]: 34% (inactive)
- viability decrease (inhibition) [9]: 2.6% (inactive)
- inhibition [10]: -22.8% (inactive)
- red/green cell ratio (normalised) [11]: 1 (inactive)
- normalised cell number [11, 18]: 1
- normalised cell number [11, 19]: 1
- activity remaining [12]: 77.6% (inactive)
- fold change ([13]; stronger effect = lower value): 0.932 (inactive)
- fold change [13, 20]: 1.33
- cell count [13, 21]: 9160
- cell count [13, 22]: 9830
- remaining NAD [15]: 10 nM (inactive)
